# Measurements: the supplement of paper PMC8866396
# Structures can show the parent of a compound that is named as a salt. ± gives the standard deviation of the averaged measurements.
# How the values were obtained:
# [1] = tested on: IL-6-GFP PC-9GR; assay: cell viability (CCK-8 OD) relative to DMSO control (fraction of control); higher = more viable cells; conditions: compound concentration: 10 uM; treatment time: 48 h
# In short: (§1)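 PC-9 and PC-9GR lung cancer cells expressing lentiviral IL-6-GFP were plated at 3000 cells/well in 96-well plates and treated for 48 h with each library compound at a final 10 μM. Viability was determined by CCK-8 absorbance as a ratio of each well's optical density to the vehicle control well.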
# [2] = tested on: IL-6-GFP PC-9; assay: as above; conditions: compound concentration: 10 uM; treatment time: 48 h
# In short: as §1
SMILES,cell viability [1],cell viability [2]
COc1cc2c3cc1Oc1c(OC)c(OC)cc4c1C(Cc1ccc(O)c(c1)Oc1ccc(cc1)CC3N(C)CC2)N(C)CC4.Cl.Cl (stereo not given) [Berbamine (dihydrochloride)],1.14 ± 0.35,1.04 ± 0.053
CCCCC(=O)OC1(C(=O)CO)C(C)CC2C3CCC4=CC(=O)C=CC4(C)C3(F)C(O)CC21C (stereo not given) [Betamethasone Valerate],1.11 ± 0.14,0.804 ± 0.026
O=C(Oc1ccccc1C(=O)O)c1ccccc1O [Sasapyrine],0.988 ± 0.067,1.25 ± 0.019
CC(C(=O)O)c1ccc2c(c1)[nH]c1ccc(Cl)cc12 (stereo not given) [Carprofen],1.16 ± 0.41,0.265 ± 0.35
C=C1CCC2C(C)(COC(=O)CCC(=O)O)C(OC(=O)CCC(=O)O)CCC2(C)C1/C=C/C1=CCOC1=O (stereo not given) [Dehydroandrographolide Succinate],0.966 ± 0.062,1.16 ± 0.016
CC(C(=O)O)c1ccc2c(c1)Cc1cccnc1O2 (stereo not given) [Pranoprofen],1.12 ± 0.019,1.25 ± 0.055
CC(C)CC(NC(=O)CNC(=O)c1cc(Cl)ccc1Cl)B1OC(=O)CC(CC(=O)O)(C(=O)O)O1 (stereo not given) [Ixazomib Citrate (MLN9708)],0.316 ± 0.3,0.339 ± 0.12
CC(=O)Oc1cccc2c1C(=O)c1c(OC(C)=O)cc(C(=O)O)cc1C2=O [Diacerein],1.14 ± 0.39,0.97 ± 0.034
CC(C(=O)O)c1ccc(CC2CCCC2=O)cc1 (stereo not given) [Loxoprofen],1.04 ± 0.028,1.29 ± 0.05
CCN(CC)CCNC(=O)c1c(C)[nH]c(/C=C2\C(=O)Nc3ccc(F)cc32)c1C.O=C(O)CC(O)C(=O)O [Sunitinib Malate],1.01 ± 0.063,0.453 ± 0.52
